In paper PMC12136788:
Substitutions are numbered along the chain they refer to. Over roughly 5,800 sequences, “enrichment r” has its median near 0.68; the highest 2% begin near 11. Many of the other results were omitted from the sample, so the highest values are more common in it than they were.

B1: chr17:61865808:61865921:-|3pUTR|ENSG00000108506|unk|FALSE|unique (ssRNA)
RNA: GGGAGUUCUACAGUCCGACGAUCUUCUAUGAGAAUGAGUUUGUAGCUGUUUCAAAUCAUGAAGUGCAUAGUAUCACAUGUGAUAGAAUAUUUAUAACUUUUUAUUAGAUGCUUAAUGUUCAAUUAAGUAAUUUUGAUGUGAAACAACAGAGGAUUGAGCAUCA
B2: chr17:32711987:32712195:-|CDS|ENSG00000176658|control|control|control (ssRNA)
RNA: GGGAGUUCUACAGUCCGACGAUCUCCUUCAGACAAAGAGGCUGUCAAGAAACUAAUUGAACGGUGUGGUUUUCAGGAUGAUGUAGCUUAUGGGAAGACCAAAAUUUUCAUUCGAACACCCCGAACAUUGUUUACCUUGGAAGACAACAGAGGAUUGAGCAUCA
B3: chr12:293013:293114:-|CDS|ENSG00000073614|unk|FALSE|bound_elsewhere (ssRNA)
RNA: GGGAGUUCUACAGUCCGACGAUCACUAAAAGUGAAAGGAAAGGACUCUUCAGAGAAGAAACGGAAACGGAAGCUAGAAAAGGUAGAGCAACUUUUUGGAGAAGGAAAACAGAAGUCCAAGGAGUUAAAGAAAAUGGACAAACCCAACAGAGGAUUGAGCAUCA
B4: chr1:228098150:228098251:+|3pUTR|ENSG00000143761|msi1_unk|total|mutant (ssRNA)
RNA: GGGAGUUCUACAGUCCGACGAUCGCACCGUGCUGUAAAUGUGGCAGACGCAGCCUGCGGCCAGGCUUUUUAUUUAAUGUAAACCGUUUUUGUUUCCAAUGAGGCAGUUUCUGGUACUCCUAUGCAAUAUUACUCAGCUUUUUUCAACAGAGGAUUGAGCAUCA
B5: chr7:50445662:50445763:-|CDS|ENSG00000132436|msi1|FALSE|unique (ssRNA)
RNA: GGGAGUUCUACAGUCCGACGAUCGUUAUCUCAACGGGGAGAUGGUGAGCAUGAAUCUUCUAGAAGGAUAAAAACAGAAUUUUUAGUUCAAUUAGAUGGAGCAACAACAUCUUCUGAAGAUCGUAUCCUAGUGGUGGGAGCAACCAACAGAGGAUUGAGCAUCA
B6: chr3:121431430:121432303:-|three_prime_utr|ENSG00000051341|control|control|control (ssRNA)
RNA: GGGAGUUCUACAGUCCGACGAUCUGGAAAGAACAGAGAUUACCCUUUCACCUACCUCAGCAAAACAAACUUUCAAGUCUUGAUAGACUUAGCCUAGUAAUUUUAUAGUGAGAGUUUCAAACUAUAUAUCAGUGUCUAUAGCAUCAACAGAGGAUUGAGCAUCA
B7: chr11:22846921:22847509:-|three_prime_utr|ENSG00000255359|control|control|control (ssRNA)
RNA: GGGAGUUCUACAGUCCGACGAUCCUCCACCAUUUCGGAAAAAUAAACACAGUGCAAGUAUUUAAUAUCCAAGCUACAGGCUCUAGAAUUUUAUUAAAUGCCAUCUCUCACUACCAUAUUUUUCUUUCCUGUGGUAAACUUGAACAACAGAGGAUUGAGCAUCA
B8: chr8:74853834:74853946:+|3pUTR|ENSG00000137558|unk|FALSE|unique (ssRNA)
RNA: GGGAGUUCUACAGUCCGACGAUCAAGUGCUUUUUUUUUUCUGAAUUAAUUAGGUAUUGGUAAAAUAUAUUUUUAAAUUUAGUUAGCUUUAUAAACACAAUUAGAAUUACAAUUAAUUAACAGAGGUAUAAUUGUCUCACUUUCCAACAGAGGAUUGAGCAUCA
B9: ENSG00000198589:be:win_8701|3pUTR|ENSG00000198589|bound_else_gene|NA|bound_elsewhere_windowed (ssRNA)
RNA: GGGAGUUCUACAGUCCGACGAUCUGUAGUCUUUGCUUGACUUUUUUGGGGGGGAUUAGCAAAGCAGAAAACUGGCUGCUGGGUUCUGUAGUUUUAAAAAAUCUAUAUUUUUAGUCAUAAUGAGAAGUCUAUUUUCACCAAUUACAACAGAGGAUUGAGCAUCA
B10: chr4:150265445:150265561:-|3pUTR|ENSG00000198589|unk|total|mutant (ssRNA)
RNA: GGGAGUUCUACAGUCCGACGAUCGGAUCCGCAAAGCAGAAAACUGGCUGCUGGGUUCUGCCGUUUUAAAAAAUCUAUAUUUUCCGUCAUAAUGAGAAGUCUAUUUUCACCAAUUAUGGAAACAUACAGUGGAGCAAGUAAACCCAACAGAGGAUUGAGCAUCA
B11: chr4:150265445:150265561:-|3pUTR|ENSG00000198589|unk|FALSE|bound_elsewhere (ssRNA)
RNA: B10 RNA with C28U, C29A, C60U, C61A, C83U, C84A
B12: chr6:119178661:119178762:-|3pUTR|ENSG00000111885|msi1|FALSE|unique (ssRNA)
RNA: GGGAGUUCUACAGUCCGACGAUCGAAAGAAGCUUUGCCAAUUUUACUUAUUCGUGAUCAAUCAAGGAAAAUCUAAUAAAUUUUAGGCCAAAUAAGAAUAUAGCAUAUUUAGUAUGGUUAUAGUCAACACAGAGAUCACAACUUCAACAGAGGAUUGAGCAUCA
B13: chr21:43695798:43695899:+|3pUTR|ENSG00000160208|msi1|FALSE|unique (ssRNA)
RNA: GGGAGUUCUACAGUCCGACGAUCACAAUAUUUUGUAAAAUGAUGCUUCCCCCUUCUCCAUGGUCUAGUCAAUUUUGUACAAUUAGGUAUCUGACUUUACAAGUUUGUUAUCCUUUCUAAUUUUUACUGAACUGAAAGCACAAACAACAGAGGAUUGAGCAUCA
B14: chr9:122240152:122240253:-|3pUTR|ENSG00000119446|msi1|FALSE|unique (ssRNA)
RNA: GGGAGUUCUACAGUCCGACGAUCCUUCUUGGAGUAUAGAAUUCACCAUUUUAUCCGUAAGUCUUCAAAGGAUUAUGGUGGACUAGAACUUACAUAGUGCAAAAUAGUCUUCUAUUUUUAAUAGGAACUUAGAAAAAACUUAGACAACAGAGGAUUGAGCAUCA
B15: chr17:81921741:81921842:-|3pUTR|ENSG00000197063|msi1|FALSE|unique (ssRNA)
RNA: GGGAGUUCUACAGUCCGACGAUCAAUUAUAUGUUUAAAAGUUAAAGAAAAAAGAGCUGCAGAGUAUUUAUAAAACUGUCUUUUAGAAAAAAAACAAGCAAGAAGACCAUUUGACCAUAUGAAUGGAAAAGGGAAGAAAGUAUACAACAGAGGAUUGAGCAUCA
B16: ENSG00000120802:stop:overlap|stop_codon|ENSG00000120802|stop_codon|NA|stop_codon (ssRNA)
RNA: GGGAGUUCUACAGUCCGACGAUCGUGGAACAUUAUUUGGAGGAGAAGUAUGCAAAGUAAUUAAAAAGCGUGGAAAUAAACACUAGUAAAAUUAAGGACAAAAAGACAUCUAUCUUAUCUUUCAGGUACUUUAUGCCAACAUUUCAACAGAGGAUUGAGCAUCA
B17: chr12:123662440:123662541:+|3pUTR|ENSG00000111358|unk|FALSE|unique (ssRNA)
RNA: GGGAGUUCUACAGUCCGACGAUCAAUGGAAAUCACAAUUUUAAGUCUAGGAAAUAAAGUAUUAUAUAUACUUUCAAACAAGCUAGCAAGGCUUUUAUUAUUACUUUUUUAUUUGAAAUAUCUUAUAUAUUUGGUUAGUUCUGUCAACAGAGGAUUGAGCAUCA

These binders were tested against T1, UNK ZnF1-6 (called full-length) (human, UniProt Q9C0B0 30-357) (assay: nsRBNS (natural sequence RNA bind-n-seq); RBNS binding buffer (assumed for nsRBNS): 25 mM Tris pH 7.5, 150 mM KCl, 3 mM MgCl2, 0.01% Triton X-100, 500 ug/ml BSA, 20 U/ml SUPERase-In, 4 C; UNK is unkempt and MSI1 is Musashi-1; names of the RNAs are library labels; protein concentration not given here; high values mean tight binding).
T1 sequence: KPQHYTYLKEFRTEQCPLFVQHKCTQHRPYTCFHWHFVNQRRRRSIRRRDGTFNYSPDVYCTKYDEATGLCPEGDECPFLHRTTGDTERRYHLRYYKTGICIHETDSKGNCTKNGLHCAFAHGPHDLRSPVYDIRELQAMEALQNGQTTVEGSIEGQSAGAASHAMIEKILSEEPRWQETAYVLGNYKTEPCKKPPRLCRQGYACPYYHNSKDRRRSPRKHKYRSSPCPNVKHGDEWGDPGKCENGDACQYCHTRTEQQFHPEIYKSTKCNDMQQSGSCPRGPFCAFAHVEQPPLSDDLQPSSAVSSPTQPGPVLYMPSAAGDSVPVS
For B1, the binding signal was 2.51 enrichment R. B2 gave a binding signal of 0.434 enrichment R. B3 showed a binding signal of 0.672 enrichment R. In the case of B4, the binding signal is reported as 0.896 enrichment R. B5 gave a binding signal of 0.853 enrichment R. With B6 the binding signal was 8.5 enrichment R. For B7, the binding signal was 0.713 enrichment R. For B8, the binding signal was 171 enrichment R. In the case of B9, the binding signal is reported as 29 enrichment R. B10 showed a binding signal of 0.438 enrichment R. Binder B11 has a binding signal of 2.4 enrichment R. For B12, the binding signal was 2.15 enrichment R. B13 gave a binding signal of 1.9 enrichment R. B14 showed a binding signal of 41.4 enrichment R. In the case of B15, the binding signal is reported as 2.78 enrichment R. With B16 the binding signal was 1.07 enrichment R. B17 gave a binding signal of 12.5 enrichment R.
